Data: ChEMBL document CHEMBL1961873, “Compounds: GSK PKIS; Assays: Nanosyn kinase panel” (2012)

Experiments:
[1] = target: T1, Aurora kinase A (Homo sapiens) (UniProt O14965); details: at 1 µM;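 further: values are mean percent inhibition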
T1 sequence (whole entry): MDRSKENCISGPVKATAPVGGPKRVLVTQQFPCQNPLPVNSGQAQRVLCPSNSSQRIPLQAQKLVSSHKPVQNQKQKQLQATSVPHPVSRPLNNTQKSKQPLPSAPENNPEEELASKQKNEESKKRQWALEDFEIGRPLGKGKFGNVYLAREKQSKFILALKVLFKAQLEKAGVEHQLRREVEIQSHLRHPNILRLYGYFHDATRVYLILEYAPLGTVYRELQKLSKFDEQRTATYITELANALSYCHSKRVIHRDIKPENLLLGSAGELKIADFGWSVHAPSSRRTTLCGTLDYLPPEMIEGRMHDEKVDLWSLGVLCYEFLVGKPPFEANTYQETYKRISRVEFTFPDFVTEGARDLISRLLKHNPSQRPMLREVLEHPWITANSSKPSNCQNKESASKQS

[2] = target: Aurora kinase B (Homo sapiens) (UniProt Q96GD4); details: at 0.1 µM
[3] = target: Aurora kinase B (Homo sapiens) (UniProt Q96GD4); details: at 1 µM
[4] = target: T2, Aurora kinase C (Homo sapiens) (UniProt Q9UQB9); details: at 0.1 µM
T2 sequence (whole entry): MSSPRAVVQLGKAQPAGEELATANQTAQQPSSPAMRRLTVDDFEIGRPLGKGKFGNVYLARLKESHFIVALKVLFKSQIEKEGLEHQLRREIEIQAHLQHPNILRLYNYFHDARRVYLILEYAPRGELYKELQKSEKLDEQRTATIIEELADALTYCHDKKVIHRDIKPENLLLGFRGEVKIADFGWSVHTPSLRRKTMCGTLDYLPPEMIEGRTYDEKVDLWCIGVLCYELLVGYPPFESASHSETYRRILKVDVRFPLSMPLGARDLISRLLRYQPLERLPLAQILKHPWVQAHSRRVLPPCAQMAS

[5] = target: T2, Aurora kinase C (Homo sapiens); details: at 1 µM
[6] = target: Serine/threonine-protein kinase 10 (Homo sapiens) (UniProt O94804); details: at 0.1 µM
[7] = target: Serine/threonine-protein kinase 10 (Homo sapiens) (UniProt O94804); details: at 1 µM
[8] = target: T3, Mitogen-activated protein kinase kinase kinase kinase 2 (Homo sapiens) (UniProt Q12851); details: at 0.1 µM
T3 sequence (whole entry): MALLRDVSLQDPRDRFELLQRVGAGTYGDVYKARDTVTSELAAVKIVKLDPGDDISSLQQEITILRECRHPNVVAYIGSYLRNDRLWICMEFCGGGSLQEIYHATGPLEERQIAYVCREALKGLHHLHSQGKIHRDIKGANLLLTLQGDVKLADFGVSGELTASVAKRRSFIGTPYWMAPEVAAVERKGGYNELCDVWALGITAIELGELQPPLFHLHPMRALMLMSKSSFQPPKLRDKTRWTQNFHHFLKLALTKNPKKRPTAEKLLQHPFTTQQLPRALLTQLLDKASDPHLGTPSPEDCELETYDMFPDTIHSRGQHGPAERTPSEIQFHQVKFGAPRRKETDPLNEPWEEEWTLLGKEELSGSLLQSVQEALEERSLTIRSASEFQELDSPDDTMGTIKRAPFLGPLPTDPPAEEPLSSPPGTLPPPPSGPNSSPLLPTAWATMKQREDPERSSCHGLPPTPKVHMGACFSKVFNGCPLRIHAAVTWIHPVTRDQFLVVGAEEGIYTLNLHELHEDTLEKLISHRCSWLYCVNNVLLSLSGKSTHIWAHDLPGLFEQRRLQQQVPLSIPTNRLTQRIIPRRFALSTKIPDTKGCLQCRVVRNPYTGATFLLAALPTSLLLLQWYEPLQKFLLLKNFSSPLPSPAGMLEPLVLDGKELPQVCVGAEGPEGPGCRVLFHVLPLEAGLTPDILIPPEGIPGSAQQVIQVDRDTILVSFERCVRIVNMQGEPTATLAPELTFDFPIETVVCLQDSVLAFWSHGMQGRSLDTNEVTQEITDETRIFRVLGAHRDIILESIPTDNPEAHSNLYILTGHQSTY

[9] = target: T3, Mitogen-activated protein kinase kinase kinase kinase 2 (Homo sapiens); details: at 1 µM
[10] = target: Mitogen-activated protein kinase kinase kinase kinase 4 (Homo sapiens) (UniProt O95819); details: at 0.1 µM
[11] = target: Mitogen-activated protein kinase kinase kinase kinase 4 (Homo sapiens) (UniProt O95819); details: at 1 µM
[12] = target: Dual specificity mitogen-activated protein kinase kinase 1 (Homo sapiens) (UniProt Q02750); details: at 0.1 µM
[13] = target: Dual specificity mitogen-activated protein kinase kinase 1 (Homo sapiens) (UniProt Q02750); details: at 1 µM
[14] = target: Misshapen-like kinase 1 (Homo sapiens) (UniProt Q8N4C8); details: at 0.1 µM
[15] = target: Misshapen-like kinase 1 (Homo sapiens) (UniProt Q8N4C8); details: at 1 µM
[16] = target: T4, Serine/threonine-protein kinase 4 (Homo sapiens) (UniProt Q13043); details: at 0.1 µM
T4 sequence (whole entry): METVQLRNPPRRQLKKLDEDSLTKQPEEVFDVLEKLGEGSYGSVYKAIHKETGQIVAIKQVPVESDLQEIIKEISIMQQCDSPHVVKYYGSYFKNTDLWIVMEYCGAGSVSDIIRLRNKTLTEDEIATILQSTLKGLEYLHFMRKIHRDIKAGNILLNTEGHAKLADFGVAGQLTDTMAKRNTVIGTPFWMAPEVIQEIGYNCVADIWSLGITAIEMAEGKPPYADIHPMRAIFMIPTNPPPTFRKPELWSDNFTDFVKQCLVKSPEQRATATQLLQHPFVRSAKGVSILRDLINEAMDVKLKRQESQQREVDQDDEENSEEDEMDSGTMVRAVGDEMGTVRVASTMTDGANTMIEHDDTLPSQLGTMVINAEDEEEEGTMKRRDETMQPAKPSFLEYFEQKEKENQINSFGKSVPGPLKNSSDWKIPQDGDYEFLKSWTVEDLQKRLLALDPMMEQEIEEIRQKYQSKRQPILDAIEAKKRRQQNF

[17] = target: T4, Serine/threonine-protein kinase 4 (Homo sapiens); details: at 1 µM
[18] = target: T5, Serine/threonine-protein kinase 3 (Homo sapiens) (UniProt Q13188); details: at 0.1 µM
T5 sequence (whole entry): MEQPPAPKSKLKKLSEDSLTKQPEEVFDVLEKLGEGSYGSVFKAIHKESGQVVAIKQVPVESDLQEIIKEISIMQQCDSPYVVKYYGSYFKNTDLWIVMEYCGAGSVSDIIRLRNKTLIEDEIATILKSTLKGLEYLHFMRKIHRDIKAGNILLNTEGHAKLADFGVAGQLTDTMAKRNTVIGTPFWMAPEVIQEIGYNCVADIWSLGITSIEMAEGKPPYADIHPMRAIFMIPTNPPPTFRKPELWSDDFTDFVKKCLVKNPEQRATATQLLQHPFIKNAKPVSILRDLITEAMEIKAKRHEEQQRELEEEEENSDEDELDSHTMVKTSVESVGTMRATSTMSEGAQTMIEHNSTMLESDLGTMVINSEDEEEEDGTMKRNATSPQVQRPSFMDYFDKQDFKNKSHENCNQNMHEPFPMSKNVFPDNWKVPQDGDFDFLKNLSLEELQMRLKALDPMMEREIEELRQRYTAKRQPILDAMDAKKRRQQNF

[19] = target: T5, Serine/threonine-protein kinase 3 (Homo sapiens); details: at 1 µM
[20] = target: Serine/threonine-protein kinase 26 (Homo sapiens) (UniProt Q9P289); details: at 0.1 µM
Serine/threonine-protein kinase 26 (Homo sapiens), sequence (Q9P289 2-416 limits assumed): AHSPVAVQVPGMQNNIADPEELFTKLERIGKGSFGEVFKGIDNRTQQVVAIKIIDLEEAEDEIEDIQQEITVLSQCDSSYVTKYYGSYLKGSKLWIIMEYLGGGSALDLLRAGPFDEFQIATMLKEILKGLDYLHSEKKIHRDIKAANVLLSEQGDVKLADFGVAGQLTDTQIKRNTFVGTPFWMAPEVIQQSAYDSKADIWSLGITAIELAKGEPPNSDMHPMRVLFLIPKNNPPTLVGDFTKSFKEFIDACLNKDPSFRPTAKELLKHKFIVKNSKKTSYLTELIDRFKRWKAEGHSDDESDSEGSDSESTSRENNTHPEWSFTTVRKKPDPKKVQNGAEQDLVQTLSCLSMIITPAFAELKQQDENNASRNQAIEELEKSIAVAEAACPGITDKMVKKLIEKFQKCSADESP

Serine/threonine-protein kinase 10 (Homo sapiens), sequence (O94804 whole entry, looked up): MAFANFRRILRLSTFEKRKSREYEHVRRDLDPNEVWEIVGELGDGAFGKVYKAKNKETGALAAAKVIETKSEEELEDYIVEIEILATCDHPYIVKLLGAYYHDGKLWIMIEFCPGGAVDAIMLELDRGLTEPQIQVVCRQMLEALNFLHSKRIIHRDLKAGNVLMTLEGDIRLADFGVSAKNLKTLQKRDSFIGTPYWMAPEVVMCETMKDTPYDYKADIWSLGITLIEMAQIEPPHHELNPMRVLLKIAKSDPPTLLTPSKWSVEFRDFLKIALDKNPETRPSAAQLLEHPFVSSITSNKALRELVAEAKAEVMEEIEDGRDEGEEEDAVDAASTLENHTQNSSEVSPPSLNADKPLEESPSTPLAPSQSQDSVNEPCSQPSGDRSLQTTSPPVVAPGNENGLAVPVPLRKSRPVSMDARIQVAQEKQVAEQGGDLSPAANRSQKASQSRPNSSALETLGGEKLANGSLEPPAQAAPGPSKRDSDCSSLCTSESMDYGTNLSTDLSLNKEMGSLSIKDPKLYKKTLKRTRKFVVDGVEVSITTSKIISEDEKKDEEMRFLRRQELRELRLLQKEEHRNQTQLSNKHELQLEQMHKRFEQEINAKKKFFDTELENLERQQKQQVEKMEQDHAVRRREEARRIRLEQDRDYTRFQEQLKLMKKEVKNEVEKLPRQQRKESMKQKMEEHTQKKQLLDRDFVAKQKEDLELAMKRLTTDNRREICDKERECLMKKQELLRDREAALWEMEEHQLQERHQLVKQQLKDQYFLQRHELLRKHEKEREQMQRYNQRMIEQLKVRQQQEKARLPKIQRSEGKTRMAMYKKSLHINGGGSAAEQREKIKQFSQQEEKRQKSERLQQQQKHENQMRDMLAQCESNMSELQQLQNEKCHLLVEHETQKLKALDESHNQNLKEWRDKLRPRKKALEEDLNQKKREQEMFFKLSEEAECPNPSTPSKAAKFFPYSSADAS
Dual specificity mitogen-activated protein kinase kinase 1 (Homo sapiens), sequence (Q02750 whole entry): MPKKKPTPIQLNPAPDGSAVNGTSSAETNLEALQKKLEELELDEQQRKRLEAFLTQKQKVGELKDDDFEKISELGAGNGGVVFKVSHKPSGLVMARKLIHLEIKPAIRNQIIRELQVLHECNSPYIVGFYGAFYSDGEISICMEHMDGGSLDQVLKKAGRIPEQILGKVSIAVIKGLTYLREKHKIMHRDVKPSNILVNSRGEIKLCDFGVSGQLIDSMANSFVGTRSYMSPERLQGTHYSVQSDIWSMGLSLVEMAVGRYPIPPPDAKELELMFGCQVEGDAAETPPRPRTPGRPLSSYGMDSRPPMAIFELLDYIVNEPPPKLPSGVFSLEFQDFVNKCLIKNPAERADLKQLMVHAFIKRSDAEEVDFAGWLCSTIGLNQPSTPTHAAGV
Aurora kinase B (Homo sapiens), sequence (Q96GD4 whole entry): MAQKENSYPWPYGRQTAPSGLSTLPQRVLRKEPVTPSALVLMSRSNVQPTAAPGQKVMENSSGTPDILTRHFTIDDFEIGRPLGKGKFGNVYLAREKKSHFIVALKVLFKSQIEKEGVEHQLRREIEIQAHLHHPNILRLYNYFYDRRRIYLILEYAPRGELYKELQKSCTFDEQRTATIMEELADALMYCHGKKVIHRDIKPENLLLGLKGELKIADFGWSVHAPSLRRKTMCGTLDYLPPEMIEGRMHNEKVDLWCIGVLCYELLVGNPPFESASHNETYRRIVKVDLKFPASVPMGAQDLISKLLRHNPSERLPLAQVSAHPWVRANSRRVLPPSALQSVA
Mitogen-activated protein kinase kinase kinase kinase 4 (Homo sapiens), sequence (O95819 2-1239 limits assumed): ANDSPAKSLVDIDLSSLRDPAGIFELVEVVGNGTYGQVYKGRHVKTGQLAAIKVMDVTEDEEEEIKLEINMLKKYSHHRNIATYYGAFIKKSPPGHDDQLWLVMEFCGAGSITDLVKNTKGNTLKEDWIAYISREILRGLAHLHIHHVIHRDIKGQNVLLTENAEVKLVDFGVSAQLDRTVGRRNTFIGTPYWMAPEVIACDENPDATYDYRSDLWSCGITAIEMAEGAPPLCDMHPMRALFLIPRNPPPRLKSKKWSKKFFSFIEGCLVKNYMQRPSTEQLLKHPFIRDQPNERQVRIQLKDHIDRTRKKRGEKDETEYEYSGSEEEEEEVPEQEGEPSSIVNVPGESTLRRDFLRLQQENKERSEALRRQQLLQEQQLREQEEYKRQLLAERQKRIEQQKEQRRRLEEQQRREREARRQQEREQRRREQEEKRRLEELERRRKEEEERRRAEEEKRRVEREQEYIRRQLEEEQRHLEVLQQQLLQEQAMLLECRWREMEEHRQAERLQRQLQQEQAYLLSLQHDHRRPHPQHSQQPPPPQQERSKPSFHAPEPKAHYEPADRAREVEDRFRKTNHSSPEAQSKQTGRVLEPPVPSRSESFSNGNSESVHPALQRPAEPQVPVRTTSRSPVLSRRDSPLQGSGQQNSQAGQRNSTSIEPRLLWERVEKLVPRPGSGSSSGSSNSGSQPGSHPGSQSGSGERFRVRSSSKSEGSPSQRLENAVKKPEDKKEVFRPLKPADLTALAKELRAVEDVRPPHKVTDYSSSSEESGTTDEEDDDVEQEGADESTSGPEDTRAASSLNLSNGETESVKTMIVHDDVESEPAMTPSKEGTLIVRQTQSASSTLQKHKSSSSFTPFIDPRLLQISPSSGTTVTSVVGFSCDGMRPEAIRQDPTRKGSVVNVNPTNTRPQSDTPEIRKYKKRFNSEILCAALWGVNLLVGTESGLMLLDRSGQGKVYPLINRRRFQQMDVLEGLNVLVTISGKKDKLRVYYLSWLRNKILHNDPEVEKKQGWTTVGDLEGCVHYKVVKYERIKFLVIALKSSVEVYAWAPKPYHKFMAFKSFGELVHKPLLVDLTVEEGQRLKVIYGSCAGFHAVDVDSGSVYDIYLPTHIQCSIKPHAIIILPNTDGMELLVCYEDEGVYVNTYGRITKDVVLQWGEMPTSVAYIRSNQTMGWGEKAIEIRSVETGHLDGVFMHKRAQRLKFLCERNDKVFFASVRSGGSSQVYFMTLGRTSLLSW
Misshapen-like kinase 1 (Homo sapiens), sequence (Q8N4C8 whole entry, looked up): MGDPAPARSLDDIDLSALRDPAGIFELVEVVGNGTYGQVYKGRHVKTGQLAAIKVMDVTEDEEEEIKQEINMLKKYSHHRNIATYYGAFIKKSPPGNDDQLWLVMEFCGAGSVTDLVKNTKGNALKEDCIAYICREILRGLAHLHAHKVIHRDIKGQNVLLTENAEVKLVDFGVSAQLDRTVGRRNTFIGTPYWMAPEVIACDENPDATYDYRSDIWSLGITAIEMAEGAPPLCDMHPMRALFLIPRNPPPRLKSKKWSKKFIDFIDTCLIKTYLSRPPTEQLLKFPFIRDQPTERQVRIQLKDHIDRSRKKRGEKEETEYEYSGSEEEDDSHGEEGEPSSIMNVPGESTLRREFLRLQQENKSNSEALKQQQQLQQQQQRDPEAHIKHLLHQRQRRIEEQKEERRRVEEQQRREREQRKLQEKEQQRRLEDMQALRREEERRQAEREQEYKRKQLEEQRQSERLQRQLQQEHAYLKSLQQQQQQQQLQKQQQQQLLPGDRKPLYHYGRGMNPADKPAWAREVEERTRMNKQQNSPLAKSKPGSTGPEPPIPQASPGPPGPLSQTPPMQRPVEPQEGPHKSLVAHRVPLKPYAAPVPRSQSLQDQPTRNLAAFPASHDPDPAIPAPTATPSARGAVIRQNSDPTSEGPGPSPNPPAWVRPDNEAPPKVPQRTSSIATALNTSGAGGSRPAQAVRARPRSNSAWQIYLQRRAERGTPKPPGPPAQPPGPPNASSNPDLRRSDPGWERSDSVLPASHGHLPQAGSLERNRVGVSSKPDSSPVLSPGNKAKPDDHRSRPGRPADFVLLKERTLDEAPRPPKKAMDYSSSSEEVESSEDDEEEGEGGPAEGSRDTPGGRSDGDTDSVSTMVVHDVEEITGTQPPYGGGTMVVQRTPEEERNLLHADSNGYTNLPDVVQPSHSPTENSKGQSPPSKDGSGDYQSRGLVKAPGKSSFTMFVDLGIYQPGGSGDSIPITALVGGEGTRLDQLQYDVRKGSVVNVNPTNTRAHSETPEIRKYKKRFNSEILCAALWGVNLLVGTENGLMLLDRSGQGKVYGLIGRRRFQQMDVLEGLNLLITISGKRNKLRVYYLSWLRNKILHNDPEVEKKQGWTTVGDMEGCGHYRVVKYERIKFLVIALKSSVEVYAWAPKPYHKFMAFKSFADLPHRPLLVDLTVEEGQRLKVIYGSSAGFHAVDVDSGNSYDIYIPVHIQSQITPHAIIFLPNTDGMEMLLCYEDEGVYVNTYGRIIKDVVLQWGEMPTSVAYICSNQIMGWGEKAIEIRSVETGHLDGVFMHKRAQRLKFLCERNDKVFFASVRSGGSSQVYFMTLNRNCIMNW

| SMILES | inhibition [1] [%] | inhibition [2] [%] | inhibition [3] [%] | inhibition [4] [%] | inhibition [5] [%] | inhibition [6] [%] | inhibition [7] [%] | inhibition [8] [%] | inhibition [9] [%] | inhibition [10] [%] | inhibition [11] [%] | inhibition [12] [%] | inhibition [13] [%] | inhibition [14] [%] | inhibition [15] [%] | inhibition [16] [%] | inhibition [17] [%] | inhibition [18] [%] | inhibition [19] [%] | inhibition [20] [%] |
| --- | --- | --- | --- | --- | --- | --- | --- | --- | --- | --- | --- | --- | --- | --- | --- | --- | --- | --- | --- | --- |
| CCn1cc(-c2ccnc3[nH]ccc23)c(-c2cccc(NC(=O)Nc3ccc(OCc4ccccc4)cc3)c2)n1 | 7.41 | 2.62 | 14.1 | 0.13 | 19.5 | 2.56 | 7.07 | 0.73 | 10.4 | 1.57 | 27.8 | 0.08 | 1.59 | 3 | 30.9 | 1.36 | 1.63 | 2.37 | 2.77 | 0.67 |
| Nc1nc(-c2cccc(Cl)c2)c(-c2ccc3ncccc3n2)s1 | 4.83 | 3.18 | 5.58 | 1.1 | -2.15 | 8.2 | 14.4 | 1.48 | 3.7 | 12.6 | 60.1 | 5.85 | 5.35 | 10.7 | 46.9 | 5.29 | 7.53 | 5.84 | 7.74 | -1.9 |
| c1ccc(COc2ccc(Nc3ncnc4ccc(-c5ccco5)cc34)cc2)cc1 | 3.53 | 1.9 | 4.9 | 0.82 | 6.4 | 3.53 | 5.39 | 2.84 | 2.66 | 2.01 | 6.14 | 1.63 | 1.55 | 4.04 | 3.27 | -0.04 | 0.76 | 0.84 | 1.9 | 1.19 |
| CS(=O)(=O)CCNCc1ccc(-c2ccc3ncnc(Nc4ccc(OCc5ccccc5)c(C(F)(F)F)c4)c3c2)o1 | 2.77 | 1.73 | 3.4 | -0.38 | 2.61 | 5.07 | 8.24 | 0.85 | 1.46 | 2.98 | 4.73 | 3.83 | 3.81 | 5.41 | 5.83 | 2.67 | 3.71 | 4.04 | 4.03 | -1.35 |
| Fc1cccc(COc2ccc(Nc3ncnc4sc(-c5ccco5)cc34)cc2Cl)c1 | 3.83 | 3.38 | 6.89 | 5.96 | 7.59 | 9.25 | 15 | 1.99 | 3.87 | 3.43 | 6.92 | 5.47 | 3.29 | 6.46 | 7.36 | 4.94 | 8.32 | 6.61 | 8.59 | -1.76 |
| COc1ccc2[nH]c3c4[nH]c5ccc(OC)cc5c4c4c(c3c2c1)C(=O)NC4=O | 68.8 | 20.7 | 66.9 | 12.4 | 86.8 | 9.72 | 40.2 | 2.06 | 12.1 | 84.6 | 88.4 | 4.86 | 7.06 | 81.3 | 84.8 | 13 | 42 | 14.2 | 42.4 | 4.27 |
| CCn1c(-c2nonc2N)nc2cnc(Oc3cccc(NC(=O)c4ccc(N(C)C)cc4)c3)cc21 | 79.2 | 3.58 | 18.1 | 1.17 | 43.7 | 2.62 | 5.59 | -0.28 | 3.56 | 3.32 | 29.4 | 1.11 | 2.61 | 3.19 | 28.2 | -0.06 | 1.47 | 0.98 | 2.32 | -1.48 |
| c1cc(-c2cnn3nc(N4CCOCC4)ccc23)nc(NC2CC2)n1 | 22 | 7.41 | 46.8 | 7.39 | 75.5 | 5.74 | 12.1 | -0.22 | 5.78 | 6.38 | 20.9 | 4.84 | 9.33 | 4.94 | 13.9 | 7.25 | 10.3 | 8.19 | 8.11 | -0.92 |
| CNC(=O)c1cncc(/C=C/c2ccccc2Cl)c1 | 12 | 2.57 | 7.3 | 5.27 | -3.84 | 3.92 | 8.22 | 1.8 | 2.04 | 2.52 | 15.2 | -0.39 | 2.24 | 2.28 | 15.4 | 4.63 | 7.5 | 5.87 | 7.94 | 1.78 |
| CN1CCC(n2cnc(-c3ccc(F)cc3)c2-c2ccnc(N)n2)CC1 | 7.96 | 1.08 | 7.37 | 1.63 | 1.25 | 3.39 | 5.28 | 0.79 | 5.37 | 2.95 | 12 | 3.26 | 3.41 | 4.61 | 11 | 2.73 | 7.85 | 3.58 | 6.77 | -1.05 |
| COc1ccc(CNC(=O)c2ccc(-c3cc(-c4nnc(C)o4)ccc3C)cc2)cc1 | 4.73 | 5.79 | 6.54 | 2.85 | -5.63 | 13.2 | 20.7 | 4 | 6.93 | 3.14 | 16.3 | 3.35 | 0.16 | 3.36 | 12.7 | 7.99 | 14.7 | 6.56 | 13.6 | 3.07 |
| CCn1c(-c2nonc2N)nc2ccccc21 | 7.95 | 0.55 | 5.64 | -0.58 | 11.2 | 2.59 | 6.5 | 0.98 | 3.67 | 4.69 | 22.5 | 4.06 | 4.74 | 5.52 | 13.2 | 5.56 | 7.11 | 6.31 | 5.79 | -1.3 |
| CC(=O)Nc1cccc(C#Cc2cncnc2Nc2ccc(OCc3cccc(F)c3)c(Cl)c2)c1 | 8.44 | 1.68 | 5.28 | 2.09 | 15.3 | 2.85 | 4.01 | 0.88 | 1.54 | 2.7 | 2.59 | 2.07 | 3.13 | 2.21 | 3.87 | 3.97 | 5.79 | 4.97 | 2.1 | 1.4 |
